SSB-PriA inh: inhibitors of Klebsiella pneumoniae PriA binding to SSB C-terminal tail; AlphaScreen SSBct-PriA binding, biotinylated peptide; inhibition, % at 33 µM; 430,000 compounds, 0.6% hits; in the data active = inhibition mostly above about 37%, no sharp cut-off; inactive = mostly below about 20%
CCHF vOTU inh-1: CCHFV vOTU protease inhibition; Pep-AMC fluorescence; inhibition, % at 11.5 µM; 370,000 compounds, 0.55% hits
RecA intein inh: inhibitors of M. tuberculosis RecA intein splicing | inhibition, % (no concentration beside the values) | P9WHJ3 | AID 2221 | cell-free RecA intein splicing, fluorescence | 290,000 compounds, 0.75% hits; in the data active = inhibition above about 30%
3CLpro inhibitor: SARS-CoV 3CLpro protease inhibition; P0C6X7; recombinant SARS-CoV 3CLpro, quenched FRET peptide cleavage; inhibition, % at 6 µM; 290,000 compounds, 0.14% hits; in the data active = inhibition above about 12%
DUSP3 inh: DUSP3 (human) phosphatase inhibition | P51452 | recombinant VHR phosphatase, pNPP absorbance | inhibition, % at 13.3 µM | 290,000 compounds, 0.52% hits | AID 1654; in the data active = inhibition above about 50%
Target sequence (P51452 whole entry, looked up): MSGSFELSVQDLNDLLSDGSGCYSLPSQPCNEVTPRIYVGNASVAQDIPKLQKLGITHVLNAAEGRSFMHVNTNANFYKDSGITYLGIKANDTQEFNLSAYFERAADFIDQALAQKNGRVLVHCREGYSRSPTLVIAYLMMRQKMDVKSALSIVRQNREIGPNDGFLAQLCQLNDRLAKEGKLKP
CCHF vOTU inh-2: CCHFV vOTU protease inhibition, confirmation | shares compounds with CCHF vOTU inh-1 | Recombinant CCHFV vOTU, Pep-AMC fluorescence | inhibition, % at 11.5 µM | 1,900 compounds, 17% hits | AID 686976
Hits are given with their value. Compounds with a hit are over-represented: about 1.7% of the library has one in this group of screens. Cut-off read from the data, not from the text of the source, unless noted: active = inhibition above about 30%; inactive = the rest.

How did COc1ccccc1-c1sc2cc3c(cc2c1-c1ccc(O)cc1)OCO3 do in these assays?
SSB-PriA inh: inactive; CCHF vOTU inh-1: 29.7; CCHF vOTU inh-2: inactive

What do the screens show for `CCOc1ccc(-c2ccc(OCCNC(=O)c3cc(Cl)ccc3OC)nn2)cc1`?
SSB-PriA inh: inactive

What do the screens show for `COc1cc(/C=C2/C(=O)NN(c3ccc(Cl)c(Cl)c3)C2=O)cc([N+](=O)[O-])c1O`?
SSB-PriA inh: inactive; CCHF vOTU inh-1: 38; RecA intein inh: inactive; 3CLpro inhibitor: inactive; DUSP3 inh: inactive; CCHF vOTU inh-2: inactive

How did O=C(NC1CCc2ccccc21)c1cc(COc2ccc(F)cc2F)on1 (stereo not drawn) do in these assays?
SSB-PriA inh: inactive; CCHF vOTU inh-1: 35; RecA intein inh: inactive; 3CLpro inhibitor: inactive; DUSP3 inh: inactive; CCHF vOTU inh-2: inactive

How did Cc1c(C=NNC(N)=O)c2ccccn2c1C(=O)c1ccc(F)cc1 do in these assays?
SSB-PriA inh: inactive

How did CCN1C(=O)C(=Cc2ccc(C)s2)C(=O)N(CC)C1=S do in these assays?
SSB-PriA inh: inactive; CCHF vOTU inh-1: inactive; RecA intein inh: inactive; 3CLpro inhibitor: inactive; DUSP3 inh: inactive

How did COc1ccc(S(=O)(=O)C(CNC(=O)c2cc(OC)c(OC)c(OC)c2)c2ccco2)cc1 (stereo not drawn) do in these assays?
SSB-PriA inh: inactive

Results for O=C1c2cccc(Cl)c2C(=O)c2c1cccc2N1CCCC1 ?
SSB-PriA inh: inactive; CCHF vOTU inh-1: 70.8; RecA intein inh: inactive; 3CLpro inhibitor: inactive; CCHF vOTU inh-2: inactive

What do the screens show for `COC(=O)c1[nH]c2c(c1C)C(=O)CC(c1ccc(OC)c(OC)c1)C2` (stereo not drawn)?
SSB-PriA inh: inactive; CCHF vOTU inh-1: inactive; RecA intein inh: inactive; 3CLpro inhibitor: inactive; DUSP3 inh: inactive

What do the screens show for `CCC(C)(C)c1ccc(OCCCC[n+]2cccc(C)c2)c(C(C)(C)CC)c1`?
SSB-PriA inh: inactive; CCHF vOTU inh-1: 40.4; RecA intein inh: inactive; 3CLpro inhibitor: inactive; DUSP3 inh: inactive; CCHF vOTU inh-2: inactive

Results for CCOC(=O)/C=C1\CN(Cc2cc(OC)c(OC)c(OC)c2)S(=O)(=O)c2ccccc21 ?
SSB-PriA inh: inactive; CCHF vOTU inh-1: inactive; RecA intein inh: inactive; 3CLpro inhibitor: inactive; DUSP3 inh: inactive

How did CC(=O)Nc1ccc(S(=O)(=O)NCC2CCC(C(=O)NC3CCCCCC3)CC2)cc1 (stereo not drawn) do in these assays?
SSB-PriA inh: inactive; CCHF vOTU inh-1: inactive; RecA intein inh: inactive; 3CLpro inhibitor: inactive; DUSP3 inh: inactive

What do the screens show for `Cc1nnc(NC(=O)CSc2nnc(Cc3cccn3C)n2-c2cccc(C)c2C)s1`?
RecA intein inh: inactive; 3CLpro inhibitor: inactive; DUSP3 inh: inactive

Results for COC(=O)C1=C(C)N(Cc2ccc(C(F)(F)F)cc2)C(=NCc2ccc(OC)cc2)NC1c1ccccc1C(F)(F)F (stereo not drawn) ?
CCHF vOTU inh-1: 35; CCHF vOTU inh-2: inactive

What do the screens show for `C[C@@H](NC(=O)c1nc[nH]c1C(=O)N[C@@H](CCCCNC(=O)OC(C)(C)C)C(=O)OC(C)(C)C)c1ccccc1`?
SSB-PriA inh: inactive; CCHF vOTU inh-1: 35; RecA intein inh: inactive; 3CLpro inhibitor: inactive; DUSP3 inh: inactive; CCHF vOTU inh-2: inactive

What do the screens show for `CC(=O)c1ccc(N2CCN(C(=O)C3CCCN(S(=O)(=O)c4cnc[nH]4)C3)CC2)cc1` (stereo not drawn)?
SSB-PriA inh: inactive; CCHF vOTU inh-1: 34; RecA intein inh: inactive; 3CLpro inhibitor: inactive; DUSP3 inh: inactive; CCHF vOTU inh-2: inactive

Results for CC1CCC/C(=N\NC(=O)Nc2ccccc2)C1 (stereo not drawn) ?
CCHF vOTU inh-1: 34.1; RecA intein inh: inactive; 3CLpro inhibitor: inactive; DUSP3 inh: inactive; CCHF vOTU inh-2: inactive

What do the screens show for `CCOCCOc1cc(NCc2ccccc2)c2ncn(C(C)C)c2c1`?
SSB-PriA inh: inactive; CCHF vOTU inh-1: 30; CCHF vOTU inh-2: inactive

Results for Cc1ccc(S(=O)(=O)N(CCN2C(=O)c3ccccc3C2=O)CCN2C(=O)c3ccccc3C2=O)cc1 ?
SSB-PriA inh: inactive

How did Cc1noc(NS(=O)(=O)c2ccc(NS(=O)(=O)c3ccc(C(C)(C)C)cc3)cc2)c1C do in these assays?
CCHF vOTU inh-1: 30; CCHF vOTU inh-2: inactive

What do the screens show for `C=CC[C@@H](CC(=O)N(CCO)Cc1ccccc1)C(=O)N[C@@H](COC(=O)[C@H](CC=C)CC(=O)OC(C)(C)C)Cc1c[nH]c2ccccc12`?
SSB-PriA inh: inactive; CCHF vOTU inh-1: 38.5; CCHF vOTU inh-2: inactive

How did c1ccc(C2[C@H]3CN(Cc4cccnc4)[C@H](c4ccccc4)C34CC2(c2ccccc2)C4)cc1 (stereo partly drawn) do in these assays?
SSB-PriA inh: inactive; CCHF vOTU inh-1: inactive; RecA intein inh: inactive; DUSP3 inh: inactive

How did O=C(NCc1ccc(OC(F)(F)F)cc1)C1CC(c2c(Cl)cccc2Cl)=NO1 (stereo not drawn) do in these assays?
SSB-PriA inh: inactive; CCHF vOTU inh-1: 29.9; RecA intein inh: inactive; 3CLpro inhibitor: inactive; DUSP3 inh: inactive; CCHF vOTU inh-2: inactive

Results for CCN1CCN(CCCNC(=O)c2ccc3c(c2)NC(=O)c2ccccc2S3)CC1 ?
SSB-PriA inh: inactive; CCHF vOTU inh-1: inactive; RecA intein inh: inactive; 3CLpro inhibitor: inactive; DUSP3 inh: inactive

How did C=CC[C@H](CC(=O)N(CCO)Cc1ccccc1)C(=O)N[C@@H](COC(=O)[C@@H](CC=C)CC(=O)OC(C)(C)C)Cc1c[nH]c2ccccc12 do in these assays?
SSB-PriA inh: inactive; CCHF vOTU inh-1: 33.1; CCHF vOTU inh-2: inactive

What do the screens show for `O=C(Cc1ccc(F)cc1)N1CC(n2ccnn2)C1`?
SSB-PriA inh: inactive

How did COc1ccc(C(NC(=O)c2ccco2)c2ccc(OC)c(OC)c2)cc1OC do in these assays?
SSB-PriA inh: inactive; CCHF vOTU inh-1: inactive; RecA intein inh: inactive; 3CLpro inhibitor: inactive; DUSP3 inh: inactive

Results for CC(=O)[C@@H]1[C@@H]2C(=O)N(c3ccc(F)c(Cl)c3)C(=O)[C@@H]2C2c3ccccc3C=CN21 (stereo partly drawn) ?
CCHF vOTU inh-1: 95.4; RecA intein inh: inactive; 3CLpro inhibitor: inactive; DUSP3 inh: inactive; CCHF vOTU inh-2: 75.1

Results for CN1CCN(C(CNC(=O)NCc2ccc(F)cc2)c2ccc3c(c2)CCN3C)CC1 (stereo not drawn) ?
SSB-PriA inh: inactive

Results for CCc1noc(C)c1C(=O)N(C)CC(=O)Nc1ccccc1C(F)(F)F ?
SSB-PriA inh: inactive; CCHF vOTU inh-1: 36; RecA intein inh: inactive; CCHF vOTU inh-2: inactive

How did CCCCCCCCN1C(=O)[C@@H](CC(=O)NCc2cccs2)C[C@@]2(C(=O)OC)C1=C[C@H](C(C)C)O[C@@H]2C1CC1 do in these assays?
CCHF vOTU inh-1: 38.9; CCHF vOTU inh-2: inactive

How did CCOc1ccc(-c2ccc(N3CCN(C(=O)CSCc4ccccc4)CC3)nn2)cc1 do in these assays?
SSB-PriA inh: inactive

How did NC(=O)C1CCN(C2=C(NS(=O)(=O)c3ccccc3)C(=O)c3ccccc3C2=O)CC1 do in these assays?
SSB-PriA inh: inactive; CCHF vOTU inh-1: inactive; RecA intein inh: inactive; 3CLpro inhibitor: inactive; DUSP3 inh: inactive

How did Cc1ccc(NC(=O)Cn2c(=O)n(Cc3ccccc3Cl)c(=O)c3nccnc32)c(C)c1 do in these assays?
SSB-PriA inh: inactive

How did COc1ccc(C)cc1S(=O)(=O)N(C)CC(=O)Nc1ccc2c(c1)OCO2 do in these assays?
SSB-PriA inh: inactive; CCHF vOTU inh-1: 30.4; RecA intein inh: inactive; 3CLpro inhibitor: inactive; DUSP3 inh: inactive; CCHF vOTU inh-2: inactive

What do the screens show for `Cc1cccc(N2CCN(C(=O)c3cc4cc([N+](=O)[O-])ccc4oc3=O)CC2)c1C`?
SSB-PriA inh: inactive

What do the screens show for `CCn1nc(C(=O)Nc2nc(-c3ccc(Cl)c(Cl)c3)cs2)cc1C`?
SSB-PriA inh: inactive
